# Data from PubChem BioAssay (Tox21).
# Values without a mark were called inactive. Records with an inconclusive call do not appear. A call without a number means that no potency is given here. Activity calls are given as the source filed them. Unless noted, calls follow the shape of the dose curve; as a rule, active = well fitted curve in the direction sought with a large enough effect in the repeat runs; inconclusive = weak or mixed curves; inactive = no such curve, though single readings can be large; an effect the other way counts as inactive or inconclusive.
# Tests used:
# [1] = qHTS assay for small molecule agonists of the p53 signaling pathway (AID 651631; calls by dose curve; also: nearly all actives have a fitted effect of over 15% in size)
# Outline: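 Agonist mode screen using a stably integrated beta-lactamase gene under p53 response elements in HCT-116 cells. Compound exposure lasts 16 h at 37 °C; fluorescence intensity is measured following 2 h FRET substrate loading.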
# [2] = qHTS assay for small molecules that induce genotoxicity in human embryonic kidney cells expressing luciferase-tagged ATAD5 (AID 651632); also: nearly all actives have a fitted effect of over 15% in size
# Outline: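 A rise in luciferase signal from ATAD5-tagged HEK293T cells marks genetic stress. Cells were exposed to compounds for 16 hr at 37C, 5% CO2, then luciferase was quantified after a 30 min room-temperature incubation with Amplite.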
# [3] = qHTS assay for small molecule agonists of the p53 signaling pathway - cell viability (AID 651633; calls by dose curve;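 also: p53RE-bla HCT reporter cells with a stable beta-lactamase p53 reporter; nearly all actives have a fitted effect of over 30% in size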)
# Outline: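 p53RE-bla cells, seeded at 4,000 per well and rested 5 h at 37 C/5% CO2, received compounds in DMSO for 16 h at 37 C. CellTiter-Glo was then added, and luminescence was read after 30 min at room temperature to gauge cytotoxicity.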
# [4] = qHTS assay for small molecules that induce genotoxicity in human embryonic kidney cells expressing luciferase-tagged ATAD5 - cell viability (AID 651634; calls by dose curve; also: nearly all actives have a fitted effect of over 25% in size)
# Outline: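 Cytotoxicity counter-readout: after 15.5 hr compound treatment at 37C, live-cell protease activity in ATAD5-luciferase HEK293T cells measured by CellTiter-Fluor fluorescence, 30 min development at 37C.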
# [5] = qHTS assay for small molecule disruptors of the mitochondrial membrane potential - cell viability (AID 720634; calls by dose curve;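 also: human HepG2 liver cancer cells; nearly all actives have a fitted effect of over 20% in size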)
# Outline: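 Cytotoxicity was quantified from ATP content by CellTiter-Glo luminescence in the same wells as the MMP dye read-out. HepG2 (2,000 cells/well) were plated overnight and exposed to compounds for 1 hr at 37 C.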
# [6] = qHTS assay to test for compound auto fluorescence at 590 nm (red) in HepG2 cells (AID 720674)
# Outline: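 Rose Bengal sodium served as the red fluorophore standard. HepG2 monolayers (overnight attachment, MEM with 10% FBS) were exposed to test compounds for 1 hr at 37 C and read at Ex 540/Em 590 nm.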
# [7] = qHTS assay to test for compound auto fluorescence at 535 nm (green) in HepG2 cells (AID 720675)
# [8] = qHTS assay to test for compound auto fluorescence at 460 nm (blue) in HEK293 cells (AID 720678)
# Outline: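 Cells were seeded and left to adhere for 4-5 hr at 37C. Compounds were then pin-transferred. After an overnight incubation at 37C under 5% CO2, intrinsic fluorescence at 405/460 nm was measured and referenced to triamterene.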
# [9] = qHTS assay to test for compound auto fluorescence at 590 nm (red) in HEK293 cells (AID 720679)
# Outline: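 Each well held 2,000 HEK293 cells in medium containing 10% dialyzed FBS. Following 4-5 hr attachment at 37C, 23 nL test compound or DMSO was added; plates sat overnight, and red fluorescence (540/590nm) was recorded.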
# [10] = qHTS assay to test for compound auto fluorescence at 535 nm (green) in HEK293 cells (AID 720680)
# [11] = qHTS assay to test for compound auto fluorescence at 460 nm (blue) in HEK293 cell free culture (AID 720681)
# Outline: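 Test compounds were pinned into cell-free culture medium (DMEM with 10% FBS) and fluorescence was read directly at Ex/Em 405/460 nm. Signals were expressed as fluorescence equivalents of triamterene, with DMSO vehicle as control.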
# [12] = qHTS assay to test for compound auto fluorescence at 535 nm (green) in HEK293 cell free culture (AID 720682)
# Outline: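 No cells present: wells hold DMEM supplemented with 10% FBS, into which compound or vehicle is pinned. Green emission is then recorded (485 nm excitation, 535 nm emission) and scaled to fluorescein.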
# [13] = qHTS assay to test for compound auto fluorescence at 590 nm (red) in HEK293 cell free culture (AID 720683)
# Outline: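 Tox21 10K library compounds were pinned into cell-free DMEM with 10% FBS and fluorescence was read at excitation 540 nm. Activity is expressed as Rose Bengal sodium equivalency.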
# [14] = qHTS assay to test for compound auto fluorescence at 590 nm (red) in HepG2 cell free culture (AID 720684)
# Outline: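 Readout: intrinsic compound fluorescence at 590 nm emission after 540 nm excitation, scaled to Rose Bengal sodium. Matrix was cell-free MEM with 10% FBS; DMSO vehicle wells served as control.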
# [15] = qHTS assay to test for compound auto fluorescence at 460 nm (blue) in HepG2 cell free culture (AID 720685)
# Outline: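 Cell-free plates of MEM plus 10% FBS received 23 nL compound or DMSO vehicle; blue-channel (405/460 nm) intensity scored against triamterene as reference fluorophore.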
# [16] = qHTS assay to test for compound auto fluorescence at 460 nm (blue) in HepG2 cells (AID 720687)
# Outline: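 Cells (2,000/well in MEM with 10% FBS) attached overnight at 37 C, then were exposed to compound or DMSO for 1 hr at 37 C, 5% CO2. Fluorescence read at Ex/Em 405/460 nm, expressed as triamterene-equivalent signal.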
# [17] = biological target: Glucocorticoid receptor (Homo sapiens) (UniProt P04150); assay: qHTS assay to identify small molecule antagonists of the glucocorticoid receptor (GR) signaling pathway (AID 720692; active = well fitted inhibition curve with a large enough effect in the signal ratio in the repeat runs, not every such curve was filed as active; the % refers to the signal ratio)
# Glucocorticoid receptor (Homo sapiens), sequence (P04150 whole entry, looked up): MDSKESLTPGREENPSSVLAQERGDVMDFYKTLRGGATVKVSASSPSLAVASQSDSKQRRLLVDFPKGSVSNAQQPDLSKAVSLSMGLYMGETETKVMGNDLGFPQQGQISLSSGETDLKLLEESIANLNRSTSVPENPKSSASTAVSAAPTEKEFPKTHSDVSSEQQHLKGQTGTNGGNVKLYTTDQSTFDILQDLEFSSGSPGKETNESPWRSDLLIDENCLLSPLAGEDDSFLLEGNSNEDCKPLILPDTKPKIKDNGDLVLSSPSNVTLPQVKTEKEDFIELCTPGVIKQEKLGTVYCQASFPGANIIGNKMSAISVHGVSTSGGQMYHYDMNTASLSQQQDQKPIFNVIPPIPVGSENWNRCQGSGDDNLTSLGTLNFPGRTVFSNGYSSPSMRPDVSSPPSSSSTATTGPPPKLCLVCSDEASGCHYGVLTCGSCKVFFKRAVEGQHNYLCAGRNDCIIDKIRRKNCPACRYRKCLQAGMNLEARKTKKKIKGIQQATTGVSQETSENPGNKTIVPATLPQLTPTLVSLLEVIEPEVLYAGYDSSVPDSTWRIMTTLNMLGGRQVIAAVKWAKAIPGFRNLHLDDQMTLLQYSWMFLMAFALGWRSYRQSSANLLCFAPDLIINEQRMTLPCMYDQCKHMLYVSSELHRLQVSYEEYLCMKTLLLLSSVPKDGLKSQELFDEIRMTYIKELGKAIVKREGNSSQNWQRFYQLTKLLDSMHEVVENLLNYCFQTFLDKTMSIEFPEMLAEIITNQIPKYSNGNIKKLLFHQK
# Outline: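 Inhibition of dexamethasone-driven (5 nM final) beta-lactamase expression was measured in GRE-reporter HeLa cells over 18 h at 37C. Fluorescence was read after 2 h with the B/G FRET substrate at room temperature.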
# [18] = qHTS assay to test for compound auto fluorescence at 535 nm (green) in HepG2 cell free culture (AID 720686)
# [19] = biological target: Glucocorticoid receptor (Homo sapiens) (UniProt P04150); assay: qHTS assay to identify small molecule agonists of the glucocorticoid receptor (GR) signaling pathway (AID 720691; active = well fitted activation curve with a large enough effect in the signal ratio in the repeat runs, not every such curve was filed as active; the % refers to the signal ratio); conditions: GR-bla HeLa, beta-lactamase reporter ratio, 18 h; activation: at 62.4 µM (top of the series) unless noted
# Outline: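 Agonist-mode qHTS in HeLa cells stably expressing a glucocorticoid-response-element beta-lactamase reporter. Fluorescence intensity read with FRET substrate (2 h, room temperature) after 18 h compound treatment at 37 C.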
# [20] = qHTS assay for small molecule disruptors of the mitochondrial membrane potential (AID 720635); also: potency is read from the fitted curve at half-maximal effect
# Outline: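 HepG2 cells (2,000/well) attached overnight at 37C, then took compound for 1 hr at 37C, 5% CO2. Mito-MPS dye was added for 30 min; fluorescence was read at 490/535 nm (monomers) and 540/590 nm (aggregates).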
compound,measurement,setting,value
COC(=O)c1ccc(I)cc1S(=O)(=O)NC(=O)Nc1nc(C)nc(OC)n1,Potency,[1],inactive
same,Potency,[2],inactive
same,Potency,[3],inactive
same,Potency,[4],inactive
same,Potency,[5],inactive
same,Potency,[6],inactive
same,Potency,[7],inactive
same,outcome,[8],inactive
same,Potency,[9],inactive
same,outcome,[10],inactive
same,outcome,[11],inactive
same,outcome,[12],inactive
same,Potency,[13],inactive
same,Potency,[14],inactive
same,outcome,[15],inactive
same,outcome,[16],inactive
same,Potency,[17],inactive
C=C(C)C(=O)OCCOCC,Potency,[1],inactive
same,Potency,[2],inactive
same,Potency,[3],inactive
same,Potency,[4],inactive
same,Potency,[5],inactive
same,Potency,[6],inactive
same,Potency,[7],inactive
same,outcome,[8],inactive
same,Potency,[9],inactive
same,outcome,[10],inactive
same,outcome,[11],inactive
same,outcome,[12],inactive
same,Potency,[13],inactive
same,Potency,[14],inactive
same,outcome,[15],inactive
same,Potency,[18],inactive
same,Potency,[19],inactive
CC(=O)c1ccc2c(c1)N(CCCN(C)C)c1ccccc1S2,Potency,[1],inactive
same,Potency,[2],inactive
same,Potency,[3],inactive
same,Potency,[4],inactive
same,Potency,[5],inactive
same,"fluorescence, % of fluorescein control",[7],0.0535% [at 18.6 µM]
same,"fluorescence, % of triamterene",[8],-0.118% [at 18.6 µM]
same,"fluorescence, % of fluorescent control",[9],0.0215% [at 18.6 µM]
same,"fluorescence, % of fluorescent control",[11],-0.103% [at 18.6 µM]
same,activity change,[12],-0.283% [at 18.6 µM]
same,"fluorescence, % of Rose Bengal",[14],0.233% [at 18.6 µM]
same,"fluorescence, % of fluorescent control",[15],0.0422% [at 18.6 µM]
same,"fluorescence, % of fluorescein control",[18],-0.0543% [at 18.6 µM]
same,"fluorescence, % of fluorescent control",[16],-0.0528% [at 18.6 µM]
same,Potency,[19],inactive
same,Potency,[17],inactive
O=[N+]([O-])c1ccc(NCCO)c(OCCO)c1,Potency,[1],inactive
same,Potency,[2],inactive
same,Potency,[3],inactive
same,Potency,[5],inactive
same,Potency,[20],inactive
same,Potency,[6],inactive
same,Potency,[7],inactive
same,outcome,[8],inactive
same,Potency,[9],inactive
same,outcome,[10],inactive
same,outcome,[11],inactive
same,outcome,[12],inactive
same,Potency,[14],inactive
same,outcome,[15],inactive
same,Potency,[18],inactive
same,outcome,[16],inactive
same,Potency,[19],inactive
same,Potency,[17],inactive
COc1ccc(C)cc1[N+](=O)[O-],Potency,[1],inactive
same,Potency,[2],inactive
same,Potency,[3],inactive
same,Potency,[4],inactive
same,Potency,[5],inactive
same,Potency,[6],inactive
same,Potency,[7],inactive
same,outcome,[8],inactive
same,Potency,[9],inactive
same,outcome,[10],inactive
same,outcome,[11],inactive
same,outcome,[12],inactive
same,Potency,[13],inactive
same,Potency,[14],inactive
same,outcome,[15],inactive
same,outcome,[16],inactive
same,Potency,[19],inactive
same,Potency,[17],inactive
Nc1ccc(S(=O)(=O)Nc2ccccc2)cc1,Potency,[1],inactive
same,Potency,[2],inactive
same,Potency,[3],inactive
same,Potency,[5],inactive
same,Potency,[20],inactive
same,Potency,[6],inactive
same,Potency,[7],inactive
same,outcome,[8],inactive
same,Potency,[9],inactive
same,outcome,[11],inactive
same,outcome,[12],inactive
same,Potency,[13],inactive
same,Potency,[14],inactive
same,outcome,[15],inactive
same,Potency,[18],inactive
same,outcome,[16],inactive
same,Potency,[19],inactive
same,Potency,[17],inactive
O=S(=O)(Oc1ccc(Cl)cc1)c1ccccc1,Potency,[1],inactive
same,Potency,[2],inactive
same,Potency,[3],inactive
same,Potency,[4],inactive
same,Potency,[20],19.3 µM (active)
same,Potency,[6],inactive
same,Potency,[7],inactive
same,outcome,[8],inactive
same,Potency,[9],inactive
same,outcome,[10],inactive
same,outcome,[11],inactive
same,outcome,[12],inactive
same,Potency,[13],inactive
same,Potency,[14],inactive
same,outcome,[15],inactive
same,Potency,[18],inactive
same,outcome,[16],inactive
same,Potency,[19],inactive
same,Potency,[17],inactive
CC(=O)NO,Potency,[1],inactive
same,Potency,[2],inactive
same,Potency,[3],inactive
same,Potency,[4],inactive
same,Potency,[5],inactive
same,Potency,[6],inactive
same,Potency,[7],inactive
same,Potency,[9],inactive
same,outcome,[10],inactive
same,outcome,[11],inactive
same,outcome,[12],inactive
same,Potency,[13],inactive
same,Potency,[14],inactive
same,outcome,[15],inactive
same,outcome,[16],inactive
same,Potency,[19],inactive
same,Potency,[17],inactive
CC1(c2ccccc2)OC(C(=O)O)=CC1=O (stereo not given),Potency,[1],inactive
same,Potency,[2],inactive
same,Potency,[3],inactive
same,Potency,[4],inactive
same,Potency,[5],inactive
same,Potency,[7],inactive
same,outcome,[8],inactive
same,Potency,[9],inactive
same,outcome,[10],inactive
same,outcome,[11],inactive
same,outcome,[12],inactive
same,Potency,[13],inactive
same,Potency,[14],inactive
same,outcome,[15],inactive
same,Potency,[18],inactive
same,outcome,[16],inactive
CC1=CC=C(C(C)C)CC1,Potency,[1],inactive
same,Potency,[2],inactive
same,Potency,[3],inactive
same,Potency,[4],inactive
same,Potency,[6],inactive
same,Potency,[7],inactive
same,outcome,[8],inactive
same,Potency,[9],inactive
same,outcome,[10],inactive
same,outcome,[11],inactive
same,Potency,[13],inactive
same,Potency,[14],inactive
same,outcome,[15],inactive
same,Potency,[18],inactive
same,outcome,[16],inactive
COS(=O)(=O)C(F)(F)F,Potency,[1],inactive
same,Potency,[2],inactive
same,Potency,[3],inactive
same,Potency,[4],inactive
same,Potency,[5],inactive
same,Potency,[6],inactive
same,Potency,[7],inactive
same,outcome,[8],inactive
same,Potency,[9],inactive
same,outcome,[10],inactive
same,outcome,[11],inactive
same,outcome,[12],inactive
same,Potency,[14],inactive
same,outcome,[15],inactive
same,Potency,[18],inactive
same,outcome,[16],inactive
same,Potency,[19],inactive
same,Potency,[17],inactive
c1ccc(CNCCNCc2ccccc2)cc1,Potency,[1],inactive
same,Potency,[2],inactive
same,Potency,[3],inactive
same,Potency,[4],inactive
same,Potency,[5],inactive
same,Potency,[6],inactive
same,Potency,[7],inactive
same,outcome,[8],inactive
same,Potency,[9],inactive
same,outcome,[10],inactive
same,outcome,[11],inactive
same,outcome,[12],inactive
same,Potency,[13],inactive
same,Potency,[14],inactive
same,outcome,[15],inactive
same,Potency,[18],inactive
same,outcome,[16],inactive
same,Potency,[19],inactive
same,Potency,[17],inactive
CCOc1ccc(N)c([N+](=O)[O-])c1,Potency,[1],inactive
same,Potency,[2],inactive
same,Potency,[3],inactive
same,Potency,[5],inactive
same,Potency,[20],inactive
same,Potency,[6],inactive
same,Potency,[7],inactive
same,outcome,[8],inactive
same,Potency,[9],inactive
same,outcome,[10],inactive
same,outcome,[11],inactive
same,Potency,[13],inactive
same,Potency,[14],inactive
same,outcome,[15],inactive
same,outcome,[16],inactive
COc1ccc(S(=O)(=O)N2C(=O)[C@@](c3ccccc3OC)(N3C[C@H](O)C[C@H]3C(=O)N(C)C)c3cc(Cl)ccc32)c(OC)c1,Potency,[1],inactive
same,Potency,[2],inactive
same,Potency,[3],inactive
same,Potency,[5],inactive
same,Potency,[20],inactive
same,Potency,[6],inactive
same,Potency,[7],inactive
same,outcome,[8],inactive
same,Potency,[9],inactive
same,outcome,[10],inactive
same,outcome,[11],inactive
same,Potency,[13],inactive
same,Potency,[14],inactive
same,outcome,[15],inactive
same,Potency,[18],inactive
same,outcome,[16],inactive
same,Potency,[19],inactive
